Measured values reported in PubChem BioAssay (NCATS).
Inconclusive results are not listed. Active and inactive are the calls of the source. The call rests on the fitted dose curve; in most records, active means well fitted curve in the direction sought with a large enough effect; inconclusive means small, poorly fitted or top-dose-only effect, or another doubt; inactive means no such curve, though single readings can be large; an effect the other way counts as inactive or inconclusive.

What was measured:
[1] = qHTS assay for measurement of the activity of small molecule inhibitors on Zika virus induced Caspase-3 activity in human iPSC derived neural progenitor cells (hNPCs) (AID 1224857); settings: hNPCs ZIKV-induced caspase-3/7, Caspase-Glo luminescence, 6 h; series mostly up to 45.7 µM; further: nearly all actives have a fitted effect of over 65% in size
How it was run: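 In medium with heparin 2 ug/ml and cyclopamine 2 uM, hNPCs (350 cells/well) received compound for one hour and then Zika virus at 2 FFU/cell; caspase activity was measured by Caspase-Glo 3/7 luminescence 6 h post-infection.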

[2] = qHTS assay for measurement of the activity of small molecule inhibitors on Zika virus induced Caspase-3 activity in human astrocytoma cells (AID 1224859); settings: SNB-19 ZIKV-induced caspase-3/7, luminescence, 6 h; series mostly up to 45.7 µM
How it was run: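 A cell-based luminescent caspase-3/7 assay used SNB-19 cells infected with ZIKV (2 FFU/cell) for 6 h following 1 h compound pretreatment.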

[3] = NS1 protein of Zika virus - qHTS assay to identify small molecule inhibitors in human HEK 293 cells (AID 1347053); settings: HEK293 ZIKV MR766 infection, NS1 TR-FRET, 24 h; series mostly up to 46.1 µM; further: nearly all actives have a fitted effect of over 55% in size
How it was run: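 Read-out is a two-antibody TR-FRET for ZIKV NS1, normalized between uninfected cells and infected cells. Compound added 1 h before MR766 infection at MOI 0.5; human HEK 293 cells incubated 24 h, 37 C.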

[4] = qHTS of pediatric cancer cell lines to identify multiple opportunities for drug repurposing: Primary screen for TC32 cells (AID 1347089); settings: TC32 Ewing sarcoma viability, CellTiter-Glo luminescence, 48 h; series mostly up to 45.8 µM; further: nearly all actives have a fitted effect of over 60% in size; further: potency means the concentration at half of the fitted maximal effect
How it was run: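 A viability screen of TC32 cells was run over 48 h, with primary MIPE doses spanning 0.78 nM–46 µM and NPC doses 0.59 nM–46 µM. ATP luminescence (CellTiter-Glo) served as the read-out.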

[5] = qHTS of pediatric cancer cell lines to identify multiple opportunities for drug repurposing: Primary screen for SJ-GBM2 cells (AID 1347091); settings: SJ-GBM2 viability, CellTiter-Glo luminescence, 48 h; series mostly up to 46 µM; further: potency means the concentration at half of the fitted maximal effect
How it was run: (§1)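 Viability measured as metabolically active cells via CellTiter-Glo luminescence following 48 hours of compound exposure, 11-point dilutions in confirmatory testing. 500-1,000 cells/well plated 5 hours before dosing; controls were DMSO and 2.3 µM bortezomib.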

[6] = qHTS of pediatric cancer cell lines to identify multiple opportunities for drug repurposing: Primary screen for BT-37 cells (AID 1347094); settings: BT-37 viability, CellTiter-Glo luminescence, 48 h; series mostly up to 57.3 µM
How it was run: (§2)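 500-1,000 cells/well; 5 h pre-incubation 37 °C/5% CO2; compound pinned; 48 h; CellTiter-Glo, 15 min RT; luminescence. MIPE 11-pt from 0.78 nM, NPC 8-pt from 0.59 nM final. Bortezomib 2.3 µM final as positive control.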

[7] = qHTS of pediatric cancer cell lines to identify multiple opportunities for drug repurposing: Primary screen for NB-EBc1 cells (AID 1347095); settings: NB-EBc1 neuroblastoma viability, CellTiter-Glo luminescence, 48 h; series mostly up to 46 µM; further: potency means the concentration at half of the fitted maximal effect
How it was run: as §2

[8] = qHTS of pediatric cancer cell lines to identify multiple opportunities for drug repurposing: Primary screen for U-2 OS cells (AID 1347096); settings: U-2 OS viability, CellTiter-Glo luminescence, 48 h; series mostly up to 46 µM; further: nearly all actives have a fitted effect of over 50% in size
How it was run: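 Viability after 48 h compound treatment at 37C, 500-1,000 cells/well, read as ATP luminescence with CellTiter-Glo. Primary screens used 11-point (MIPE, 0.78 nM-46 µM) or 8-point (NPC, 0.59 nM-46 µM) final concentrations; follow-up screens used 11-point dilutions.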

[9] = qHTS of pediatric cancer cell lines to identify multiple opportunities for drug repurposing: Primary screen for DAOY cells (AID 1347090); settings: DAOY medulloblastoma viability, CellTiter-Glo luminescence, 48 h; series mostly up to 46 µM; further: nearly all actives have a fitted effect of over 55% in size
How it was run: as §1

[10] = qHTS of pediatric cancer cell lines to identify multiple opportunities for drug repurposing: Primary screen for A673 cells (AID 1347092); settings: A673 Ewing sarcoma viability, CellTiter-Glo ATP luminescence, 48 h; series mostly up to 46 µM; further: nearly all actives have a fitted effect of over 45% in size; further: potency means the concentration at half of the fitted maximal effect
How it was run: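 Titration-based qHTS on A673 cells: MIPE compounds spanned 11 points (0.78 nM to 46 µM final), NPC compounds 8 points (0.59 nM to 46 µM final). Viability after 48 h was measured by ATP luminescence.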

[11] = qHTS of pediatric cancer cell lines to identify multiple opportunities for drug repurposing: Primary screen for SK-N-MC cells (AID 1347093); settings: SK-N-MC viability, CellTiter-Glo luminescence, 48 h; series mostly up to 46 µM; further: potency means the concentration at half of the fitted maximal effect
How it was run: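 Metabolically active cells were quantified by ATP-dependent luminescence (CellTiter-Glo, 15 min at room temperature) following 48 h treatment. Cells had been plated at 500-1,000 per well and settled for 5 h beforehand.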

Measured: Potency

Cc1ncc([N+](=O)[O-])n1C
not listed: [9] | [10] | [11]
inactive: all other assays above

c1ccc(C(O[C@H]2CCCN(CCc3ccc4c(c3)OCO4)C2)c2ccccc2)cc1
not listed: [5] | [6] | [11]
inactive: all other assays above

COc1cc2c(cc1OC)CN(C(=O)[C@H](C)N[C@@H](CCc1ccccc1)C(=O)O)[C@H](C(=O)O)C2
not listed: [5] | [7]
inactive: all other assays above

Nc1ccc([N+](=O)[O-])c(C(F)(F)F)c1
not listed: [5] | [10]
inactive: all other assays above

CN1CCCN(C(c2ccccc2)c2ccc(Cl)cc2)CC1 (centres undefined)
not listed: [5] | [6] | [10] | [11]
inactive: all other assays above

C/C=C(/C(=C/C)c1ccc(OC(C)=O)cc1)c1ccc(OC(C)=O)cc1
inactive: [1] | [2] | [3] | [4] | [6] | [8]
active: [11] 5.31 µM

COc1ccc(-n2nc(CCC(=O)N(C)O)cc2-c2ccc(Cl)cc2)cc1
inactive: [1] | [2] | [3] | [8]
active: [4] 16.7 µM | [11] 23.7 µM | [7] 21.1 µM

Fc1ccc(C(c2ccc(F)cc2)N2CCNCC2)cc1
not listed: [4]
inactive: all other assays above

CCCCCCOC(=O)NC(=N)c1ccc(NCc2nc3cc(C(=O)N(CCC(=O)OCC)c4ccccn4)ccc3n2C)cc1
active: [5] 21.1 µM
inactive: [1] | [2] | [3] | [9] | [8]

C[C@H]1C[C@@H]2[C@H]([C@@H](O)C[C@@]3(C)[C@H]2CC[C@]3(O)C(=O)CO)[C@@]2(C)C=CC(=O)C=C12
not listed: [4] | [6]
inactive: all other assays above

CCCN(CCC)C(=O)C(CCC(=O)OCCCN1CCN(CCOC(=O)Cc2c(C)n(C(=O)c3ccc(Cl)cc3)c3ccc(OC)cc23)CC1)NC(=O)c1ccccc1 (centres undefined)
inactive: [1] | [2] | [3] | [8]
active: [5] 18.8 µM

CCOC(=O)NNc1nncc2ccccc12
not listed: [4] | [8]
inactive: all other assays above

C[C@@H]1C[C@H]2[C@@H]3CCC4=CC(=O)C=C[C@]4(C)[C@@]3(F)[C@@H](O)C[C@]2(C)[C@@]1(O)C(=O)COC(=O)c1ccncc1
not listed: [4]
inactive: all other assays above

CCCCCCn1c(=O)c2c(ncn2C)n(C)c1=O
not listed: [4]
inactive: all other assays above

Cc1oc(=O)oc1COC(=O)[C@@H]1N2C(=O)[C@@H](NC(=O)[C@H](N)c3ccccc3)[C@H]2SC1(C)C
not listed: [4]
inactive: all other assays above

CC(NC(CCc1ccccc1)C(=O)O)C(=O)N1C(=O)N(C)CC1C(=O)O (centres undefined)
not listed: [4] | [8]
inactive: all other assays above

CCN(CC)CC(=O)Nc1c(C)cccc1C(=O)OC
not listed: [4]
inactive: all other assays above

O=c1[nH]sc2cc(Cl)ccc12
active: [10] 0.001 µM | [11] 0.001 µM | [7] 0.001 µM
inactive: [1] | [2] | [3]

CNC(=O)c1c(I)c(NC(C)=O)c(I)c(C(=O)O)c1I
not listed: [4] | [7]
inactive: all other assays above

CCOC(=O)O[C@]1(C(=O)OCCl)CC[C@H]2[C@@H]3CCC4=CC(=O)C=C[C@]4(C)[C@H]3[C@@H](O)C[C@@]21C
not listed: [4] | [10]
inactive: all other assays above

CC(=O)c1ccc(O)c(C(N)=O)c1
not listed: [3] | [8]
inactive: all other assays above

COC(=O)c1cc(Cl)ccc1NS(=O)(=O)C(F)(F)F
not listed: [4] | [5]
inactive: all other assays above

COc1cc(OC)nc(O[C@H](C(=O)O)C(OC)(c2ccccc2)c2ccccc2)n1
not listed: [4]
inactive: all other assays above

COc1ccc([C@@H]2Sc3ccccc3NC(=O)[C@@H]2O)cc1
active: [5] 7.5 µM
inactive: [1] | [2] | [3] | [8]

CCOC(=O)Oc1ccc(CCNC(=O)[C@H](CCSC)NC(C)=O)cc1OC(=O)OCC
not listed: [4] | [7]
inactive: all other assays above

O=C(CCCl)NCc1ccccc1
not listed: [4] | [6] | [10]
inactive: all other assays above

CC(C)NCCCC1(C(N)=O)c2ccccc2-c2ccccc21
not listed: [4]
inactive: all other assays above

Cc1cccc(OCC(O)CNC(C)(C)C)c1C (centres undefined)
not listed: [4] | [7]
inactive: all other assays above

O=c1[nH]c(=O)n([C@H]2O[C@H](CO)[C@@H](O)[C@@H]2O)cc1/C=C\Br
not listed: [4]
inactive: all other assays above

Nc1nc(=O)n([C@@H]2O[C@H](CO)[C@@H](O)[C@@H]2F)cc1I
not listed: [4] | [6] | [10]
inactive: all other assays above

COc1ccc2c(c1)c(CC(=O)OC/C=C(\C)CC/C=C(\C)CCC=C(C)C)c(C)n2C(=O)c1ccc(Cl)cc1
not listed: [4] | [6]
inactive: all other assays above

Nc1ccc2c(c1)CN1C(=O)c3ccccc3C1=N2
active: [7] 0.651 µM
inactive: [1] | [2] | [3] | [4] | [5]

CCN(CC)CC(=O)Oc1ccc(NC(C)=O)cc1
not listed: [4]
inactive: all other assays above
